Consider eight compounds from PubChem BioAssay (NCI).

About 83,000 compounds went through this panel and 20% of them were active in at least one assay; those are over-represented in the sample as a whole.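 Values shown are percent growth following 48 h exposure of cells in 96-well plates to a single concentration of compound; below 10 was considered active.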 Values without a mark were called inactive. Active and inactive are the calls of the source.

Test systems include NCI-H23 lung; NCI-H226 lung; NCI-H322M lung; HOP-62 NSCLC; NCI-H460 lung; HOP-92 NSCLC; NCI-H522 lung; A549/ATCC NSCLC; 786-0 renal; COLO 205 colon; DU-145 prostate; K-562 leukemia; MALME-3M melanoma; MDA-MB-231 breast; RXF 393 renal; SF-268 CNS; SF-295 CNS; SF-539 CNS; UACC-257 melanoma; M14 melanoma.
Assay in all cases: NCI-60 one-dose screen, 48 h (100 = growth as untreated, 0 = no growth, -100 = all killed)
Holding throughout (conditions): 10 µM unless noted

For `CN1/C(=C/C=C/c2n(Cc3ccc4ccccc4c3)c(Cl)c(Cl)[n+]2Cc2ccc3ccccc3c2)Oc2ccccc21`, the growth is -80% (active) in the assay on NCI-H23 lung; -75.4% (active) with NCI-H226 lung; -10.6% (active) in the assay with NCI-H322M lung; -85.7% (active) with HOP-62 NSCLC; -74.5% (active) with NCI-H460 lung; -81% (active) in the assay on HOP-92 NSCLC. Also, the growth was -81.6% (active) in the assay with NCI-H522 lung; -86.7% (active) in the assay with A549/ATCC NSCLC; -82.6% (active) with 786-0 renal; -80.1% (active) in the assay with COLO 205 colon; -86.6% (active) in the assay on DU-145 prostate; 89.4% in the assay with K-562 leukemia. The growth in the assay on MALME-3M melanoma was -97.1% (active); in the assay on MDA-MB-231 breast, -94% (active); with RXF 393 renal, -88.2% (active); in the assay on SF-268 CNS, -69.4% (active); in the assay with SF-295 CNS it was -68.4% (active); with SF-539 CNS, -94% (active). Moreover, the growth in the assay with UACC-257 melanoma is -77.9% (active); with M14 melanoma it was -77% (active).

For `O=c1c(/C=C/c2c(O)ccc3ccccc23)nnc2sc(-c3cccc([N+](=O)[O-])c3)nn12`, the growth with NCI-H23 lung was 61.6%; with NCI-H226 lung, 64.2%; in the assay with NCI-H322M lung it was 41.1%; in the assay on HOP-62 NSCLC, 31%; in the assay with NCI-H460 lung, 26.5%; with HOP-92 NSCLC, 65.7%. The growth is 86.3% in the assay on NCI-H522 lung; 45.7% with A549/ATCC NSCLC; 57% in the assay with 786-0 renal; 84.4% with COLO 205 colon; 44.1% in the assay with DU-145 prostate; 50.9% with K-562 leukemia. Besides, the growth with MALME-3M melanoma was 72.9%; in the assay on MDA-MB-231 breast, 30.8%; in the assay on RXF 393 renal, 74.5%; with SF-268 CNS, 40.4%; in the assay on SF-295 CNS it was 43.8%; in the assay with SF-539 CNS it was 53.2%. Further, the values for the growth with UACC-257 melanoma and in the assay on M14 melanoma were 54.6% and 52.3%, respectively.

`COc1cccc(-c2cc(-c3ccc(Nc4nc(Nc5ccc(Cl)cc5)nc(Nc5ccc(Cl)cc5)n4)cc3)nc(N)c2C#N)c1`: the growth in the assay on NCI-H23 lung is 37.9%; with NCI-H226 lung it was 10.5%; in the assay with NCI-H322M lung, 99.9%; with HOP-62 NSCLC, 95%; in the assay on NCI-H460 lung it was 69%; with HOP-92 NSCLC, -85.7% (active). In addition, the growth in the assay on NCI-H522 lung is 87.4%; with A549/ATCC NSCLC it was 43%; in the assay with 786-0 renal, 59.2%; in the assay on COLO 205 colon it was -30.4% (active); in the assay on DU-145 prostate, 56.3%; in the assay on K-562 leukemia, 41.5%. The growth is -52.9% (active) with MALME-3M melanoma; -14.1% (active) with MDA-MB-231 breast; -48.7% (active) with RXF 393 renal; 71% in the assay on SF-268 CNS; 83.2% in the assay on SF-295 CNS; 6.72% (active) with SF-539 CNS. Also, the growth is 16.3% in the assay on UACC-257 melanoma and 15.6% with M14 melanoma.

As for `COC(CCP(=O)(c1ccccc1)c1ccccc1)(C(=O)c1ccccc1)c1ccccc1` (stereo not given), the growth was 77.3% in the assay on NCI-H23 lung; 85.7% in the assay on NCI-H226 lung; 72.8% in the assay with NCI-H322M lung; 88% in the assay on HOP-62 NSCLC; 50% with NCI-H460 lung; -8.84% (active) in the assay with HOP-92 NSCLC. Further, the growth was 28.9% in the assay on NCI-H522 lung; 48.1% in the assay with A549/ATCC NSCLC; 89.4% with 786-0 renal; 62.4% in the assay with COLO 205 colon; 111% in the assay with DU-145 prostate; 9.03% (active) in the assay on K-562 leukemia. The growth is 96.3% in the assay with MALME-3M melanoma; 73.6% with MDA-MB-231 breast; 76.2% with RXF 393 renal; 86.1% in the assay on SF-268 CNS; 32.1% with SF-295 CNS; 87.2% with SF-539 CNS. For the same compound, the growth in the assay with UACC-257 melanoma was 64.3%; in the assay with M14 melanoma, 63%.

With `CCCCCCCCNc1ncnc2c1ncn2Cc1nnc2c3ccccc3c(Cl)nn12`, the growth with NCI-H23 lung was 59.6%; with NCI-H226 lung, 39.9%; with NCI-H322M lung, 77.8%; in the assay with HOP-62 NSCLC, 54.3%; with NCI-H460 lung it was 53.3%; with HOP-92 NSCLC it was 3.23% (active). Further, the growth with NCI-H522 lung was 52.9%; with A549/ATCC NSCLC, 73.1%; with 786-0 renal, 47.7%; in the assay with COLO 205 colon it was 65.5%; in the assay with DU-145 prostate it was 49%; in the assay with K-562 leukemia it was 14.8%. Besides, the growth in the assay with MALME-3M melanoma is 69.9%; in the assay on MDA-MB-231 breast it was 55.4%; in the assay with RXF 393 renal, 36.1%; in the assay with SF-268 CNS, 35.5%; with SF-295 CNS, 61.8%; in the assay on SF-539 CNS, 49.9%. The growth with UACC-257 melanoma was 46.9%; with M14 melanoma, 34.5%.

On to `CSc1nc(N)c2c(n1)NC(c1ccccc1)C1CCc3ccccc3C1=N2` (stereo not given), for which the growth was 39.4% in the assay with NCI-H23 lung; 77.6% in the assay on NCI-H226 lung; 112% with NCI-H322M lung; 64.4% in the assay with HOP-62 NSCLC; 57.3% in the assay on NCI-H460 lung; 51.2% in the assay with HOP-92 NSCLC. Moreover, the growth with NCI-H522 lung was 45.9%; in the assay with A549/ATCC NSCLC, 72.2%; in the assay with 786-0 renal it was 69.2%; in the assay on COLO 205 colon, 78.6%; in the assay with DU-145 prostate, 74.5%; with K-562 leukemia, 47.7%. The growth in the assay with MALME-3M melanoma was 113%; in the assay on MDA-MB-231 breast it was 71.9%; in the assay on RXF 393 renal, 84.4%; in the assay on SF-268 CNS, 60.1%; in the assay with SF-295 CNS, 41.7%; in the assay with SF-539 CNS, 102%. Besides, the growth in the assay with UACC-257 melanoma is 88.7%; in the assay on M14 melanoma, 55.7%.

Consider `COc1ccc2c(O)cc3c(c2c1)[C@H](CCl)CN3C(=O)c1cc2cc(NC(=O)CCN3CCOCC3)ccc2[se]1`, for which the growth is -50.7% (active) in the assay on NCI-H23 lung; -12.5% (active) in the assay on NCI-H226 lung; -87.8% (active) with NCI-H322M lung; -79.7% (active) in the assay on HOP-62 NSCLC; -7.37% (active) in the assay with NCI-H460 lung; 94.8% with HOP-92 NSCLC. The growth is -82.5% (active) with NCI-H522 lung; -29.5% (active) with A549/ATCC NSCLC; -59.8% (active) in the assay on 786-0 renal; -78.2% (active) in the assay on COLO 205 colon; -0.877% (active) in the assay with DU-145 prostate; 70.1% in the assay on K-562 leukemia. The growth in the assay with MALME-3M melanoma was -88% (active); in the assay on MDA-MB-231 breast, -58.4% (active); in the assay on RXF 393 renal, -88.4% (active); in the assay with SF-268 CNS, -42.7% (active); with SF-295 CNS, -77.7% (active); in the assay with SF-539 CNS, -64.4% (active). Also, the growth was -47.5% (active) in the assay on UACC-257 melanoma and -71.1% (active) in the assay with M14 melanoma.

For the compound `Nc1ncc(-c2ccc3ncnc(N4CCc5cc(F)c(Cl)cc54)c3c2)cc1C=O`, the growth is 31.6% with NCI-H23 lung; 37.2% in the assay with NCI-H226 lung; 2.51% (active) in the assay with NCI-H322M lung; 15.2% in the assay on HOP-62 NSCLC; 11.8% with NCI-H460 lung; -22.8% (active) with HOP-92 NSCLC. Also, the growth in the assay on NCI-H522 lung is 26.7%; in the assay with A549/ATCC NSCLC, 7.18% (active); in the assay on 786-0 renal, 8.62% (active); with COLO 205 colon, 19.6%; in the assay with DU-145 prostate it was 10.1%; with K-562 leukemia, 35.5%. For the same compound, the growth is -15.5% (active) in the assay on MALME-3M melanoma; 26.4% in the assay on MDA-MB-231 breast; -35% (active) with RXF 393 renal; 18.1% in the assay on SF-268 CNS; 6.94% (active) with SF-295 CNS; 12.1% in the assay with SF-539 CNS. The growth is 24.6% in the assay with UACC-257 melanoma and 19% in the assay on M14 melanoma.
